# KKLEB tox: CF airway cell cytotoxicity counter-screen | KKLEB CF airway cells viability, ATPlite luminescence, overnight; hits give low values; cells stimulated with P. aeruginosa culture filtrate | activity change (cytotoxicity), % at 5 µM | 360,000 compounds, 0.36% hits | AID 602141;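 active = corrected activity change at or below -50% at 5 µM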
# iPSC survival up: hiPSC single-cell survival enhancement | ATPlite luminescence; 100% = ROCK inhibitor wells, 0% = DMSO | survival enhancement, % at 20 µM | 360,000 compounds, 0.044% hits; in the data active = survival enhancement above about 18%;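 note: cells exposed to compounds for 16 hours before the ATP read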
# TWEAK Fn14 block: inhibitors of TWEAK-Fn14 interaction signaling. inhibition, % at 10 µM. 360,000 compounds, 2% hits. TWEAK-stimulated Fn14 reporter cells, luciferase luminescence, 8 h. AID 1159606; in the data active = inhibition above about 50%
# HIF-2a block: inhibitors of HIF-2a. 786-0 RCC cells HIF-2a reporter, luciferase luminescence, overnight. inhibition, % at 18.8 µM. 360,000 compounds, 0.72% hits. AID 624352;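 active = inhibition of the luminescence signal of 40% or more relative to plate controls, in a single-dose primary screen at 18.75 µM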
# LGR2 inh: inhibitors of bursicon-induced Drosophila LGR2 receptor cAMP signaling; 380,000 compounds, 0.35% hits; inhibition, % at 9.99 µM; HEK293 LGR2, CRE-luciferase, bursicon-stimulated, 4 h;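 active = drop in luminescence signal, shown as inhibition above about 50% in the replicate tests, limit read from the data, passing the limit was not always enough; inconclusive = probably only some replicates passing the limit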;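 note: agonist challenge used bursicon conditioned medium at about half maximal strength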
# CF NFkB inh: inhibitors of cystic fibrosis induced NF-kB; KKLEB NF-kB-GFP reporter, PAF-induced, GFP fluorescence overnight; inhibition, % at 5 µM; 360,000 compounds, 0.86% hits; AID 588850;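 active = at least 50% inhibition at 5 µM, scaled per plate between neutral and stimulator controls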;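 note: PAF is a Pseudomonas aeruginosa culture filtrate used as stimulus; plate controls were PAF-stimulated DMSO wells for no effect and unstimulated DMSO wells for full effect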
# * = called active by the depositor; ? = inconclusive; nt = no result shown. In the library only some 2.3% were active in any assay of this set; here they are far more common.
SMILES,KKLEB tox,iPSC survival up,TWEAK Fn14 block,HIF-2a block,LGR2 inh,CF NFkB inh
COc1ccc2nc(SCC(=O)O)nc(C)c2c1,10,-2,-4,9,nt,-4
COc1ccc(S(=O)(=O)N(C(=O)c2ccco2)c2cc3sc(=O)oc3c3ccccc23)cc1,-31,-2,35,-12,17,71*
CCC(=O)N[C@H]1CC[C@H](CC(=O)NCc2ccc(OC)cc2)O[C@H]1CO,nt,nt,nt,nt,-4,nt
O=C1/C(=C\c2cc([N+](=O)[O-])ccc2O)SC(=S)N1Cc1ccc(Cl)cc1,-41,0,72*,-18,15,11
CCNC(=S)NNC(=O)c1cc(-c2ccc(OCC)cc2)nc2ccccc12,-51*,-6,52*,-15,89*,-5
COc1ccccc1S(=O)(=O)N1CC[C@@H]2[C@H](CO)Nc3ccc(-c4ccccc4)cc3[C@@H]21,nt,nt,nt,nt,16,nt
N#CCCn1cc(/C=N/NC(N)=S)c(-c2ccc(-c3ccccc3)cc2)n1,6,-1,51*,15,?,-13
Cc1nc(-c2ccc(NC(=O)c3ccco3)cc2)cs1,-54*,-1,97*,64*,93*,5
C[C@@H]1CCCCO[C@@H](CN(C)C(=O)c2ccccc2)[C@H](C)CN([C@@H](C)CO)C(=O)c2cc(NC(=O)CCC(F)(F)F)ccc2O1,nt,nt,nt,nt,1,nt
Oc1c(C(Nc2cccc(C(F)(F)F)c2)c2ccncc2)ccc2cccnc12 (configuration not stated),-11,-1,52*,13,20,-25
O=C(N[C@H]1CC[C@H](CCNC(=O)C2CCC2)O[C@@H]1CO)c1ccncc1,nt,nt,nt,nt,5,nt
O=C(CSc1nnc(-c2ccncc2)n1Cc1ccco1)Nc1nc(-c2ccccc2)cs1,-55*,-2,28,2,nt,43
CC1(c2nnnn2-c2ccc3c(c2)OCCO3)CCC(=O)N1C1CCN(Cc2ccccc2)CC1 (configuration not stated),nt,0,80*,18,8,nt
COc1ccccc1N1C(C)=CC(=C(C#N)c2nc3ccccc3s2)C=C1C,-2,-1,83*,5,nt,5
COCC#Cc1ccc([C@H]2[C@H](CO)N3C(=O)CN(C(=O)C4CCCC4)C[C@@H]23)cc1,nt,nt,nt,nt,14,nt
CCC(=NCc1ccco1)c1c(C(F)(F)F)[nH]n(-c2nc3ccccc3s2)c1=O,2,0,87*,-50,nt,-13
O=C(CSc1nc2nc(-c3cccs3)cc(C(F)(F)F)c2c(=O)[nH]1)Nc1c(F)c(F)c(F)c(F)c1F,-23,2,66*,-23,-8,32
Cc1ccc(NC(=O)Cc2ccccc2Cl)cc1S(=O)(=O)N(C)C,11,0,-9,-1,10,3
CCOC(=O)C(C(=O)OCC)C(Nc1ccc(Br)cc1)c1ccccc1 (configuration not stated),-9,0,54*,24,nt,25
CCOC(=O)c1cccc(NC(=O)/C=C/c2ccc([N+](=O)[O-])cc2)c1,9,-2,79*,-25,6,-28
O=C(Nc1nncs1)c1cc2c(s1)CCC2,-15,-2,-21,-184,-10,5
COc1ccc(S(=O)(=O)N(C(=O)c2ccncc2)c2ccc3oc4c(c3c2)CCCC4)cc1,-11,0,51*,20,18,32
CC(C)NC(=O)Nc1cccc2c1O[C@@H](CN(C)CC1CCCCC1)[C@H](C)CN([C@@H](C)CO)C2=O,nt,nt,nt,nt,6,nt
CO[C@H]1CN(C)C(=O)c2cc(NC(=O)CC(F)(F)F)ccc2OC[C@@H](C)N(C(=O)C2CC2)C[C@H]1C,nt,nt,nt,nt,-2,nt
Cc1ccc2nc(-c3ccc(NC(=O)CSCC(=O)O)cc3)sc2c1,8,0,0,-339,-50,-15
SMILES,KKLEB tox,iPSC survival up,TWEAK Fn14 block,HIF-2a block,LGR2 inh,CF NFkB inh
CCCn1c(=O)c(C(=O)Nc2ncccc2O)c(O)c2ccccc21,6,0,87*,8,24,16
CCCS(=O)(=O)N1CCCC(C(=O)Oc2ccc(Cl)cc2)C1 (configuration not stated),7,0,-13,11,11,6
Nc1ccccc1SC(CC(=O)c1ccccc1)c1ccc([N+](=O)[O-])cc1 (configuration not stated),14,-3,11,-156,-114,-2
CC(=O)Nc1c(Br)cc2c(c1Br)C(=O)c1ccccc1-2,-6,-2,27,-18,14,0
CCOC(=O)C1=C[C@@H](C2CCCCC2)N(S(=O)(=O)c2ccc([N+](=O)[O-])cc2)[C@H]1c1ccccc1,-12,0,75*,0,8,13
CCC(C)NC(=O)c1c(N)n(/N=C/c2cccnc2)c2nc3ccccc3nc12 (configuration not stated),-6,-2,51*,-44,nt,-2
COc1cc(Cl)c(NC2=CC(=O)C(=O)c3ccccc32)c(OC)c1,-44,-1,25,37,-13,83*
COc1ccc(C#Cc2ccc3c(c2)O[C@@H](CN(C)C(=O)CN2CCOCC2)[C@@H](C)CN([C@@H](C)CO)S3(=O)=O)cc1,nt,nt,nt,nt,19,nt
CCCC(=O)Nc1ccc2c(c1)C(=O)N(C)[C@@H]1CC[C@@H](CC(=O)N3CCc4ccccc4C3)O[C@@H]1CO2,nt,nt,nt,nt,0,nt
Cc1ccc(-c2nnc(Nc3ccccc3)o2)cc1,-48,-4,94*,5,90*,-35
COc1cccc(N(C(=O)c2cnccn2)C(C(=O)NC2CCCCC2)c2ccc(Cl)cc2)c1 (configuration not stated),-2,-1,14,13,nt,-8
CCCC(=O)Nc1ccc2c(c1)C(=O)N(C)C[C@@H](OC)[C@H](C)CN(C(=O)Cc1cccnc1)[C@H](C)CO2,nt,nt,nt,nt,-4,nt
CC1(C)CC(=O)C/C(=N/Nc2nc3ccccc3s2)C1,2,0,69*,-25,3,2
CC(C)C#Cc1cnc2c(c1)C(=O)N([C@@H](C)CO)C[C@@H](C)[C@H](CN(C)S(=O)(=O)c1cn(C)cn1)O2,nt,nt,nt,nt,4,nt
CC1=NN(c2ccccc2)C(=O)C1N=Nc1cccc(O)c1 (configuration not stated),-2,-1,25,-289,-39,-17
CCCC(=O)Nc1ccc(C(=O)O)cc1NC(=O)CCC,-8,-2,103*,2,nt,4
O=C1CC(c2ccc(F)cc2)Cc2nc(N3CCN(c4ccccc4)CC3)ncc21 (configuration not stated),2,0,45,5,-28,-12
Cc1ccc(OCCCCCCN2CCNCC2)c(Br)c1,-1,-1,58*,-109,?,5
CC(C)=CCc1cc(-c2oc3cc(O)cc(O)c3c(=O)c2O)ccc1O,15,3,49,-61,-28,35
CN(C)C(=O)c1cccc(-c2ccc([C@H]3[C@@H](C#N)N(C(=O)C4CCCC4)[C@H]3CO)cc2)c1,nt,nt,nt,nt,5,nt
CCc1ccc(C(=O)COC(=O)CNC(=O)C2CCCCC2)cc1,-6,1,66*,-42,-32,14
O=C1C(Br)=C(c2ccccc2)C(c2ccccc2)=C1c1ccccc1,-74*,-3,57*,10,nt,79*

# Source: PubChem BioAssay
